# Reference: PubChem BioAssay (NCI)
# This is part of a sample that, as a whole, favours compounds with a hit. Of some 79,000 tested, about 15% had one in any assay. A number with no mark means an inactive call. The source made the active and inactive calls. Cut-off read from the data, not from the text of the source: active = growth inhibition above about 70%; inactive = the rest.
# Test: NCI Yeast Anticancer Drug Screen. Data for the sgs1 mgt1 strain (AID 161);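 note: 0% = growth of cultures given vehicle only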
# Conditions: S. cerevisiae sgs1 mgt1 strain, at 50.0 µM, stronger effect = higher value
# In short: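 Growth of a repair-deficient yeast mutant was monitored after compound treatment and expressed as inhibition relative to vehicle-treated cultures.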
row,SMILES,growth inhibition
1,O=C(CBr)N1c2ccccc2Sc2ccc3ccccc3c21,91.7% (active)
2,CC(C)(C)CC(C)(C)N[P+](NC(C)(C)CC(C)(C)C)(NC(C)(C)CC(C)(C)C)NC(C)(C)CC(C)(C)C,91.5% (active)
3,COc1ccc(/C=C/c2ccnnc2)c(OC)c1OC,28.6%
4,O=Cc1cc(-c2ccccc2)n(-c2ccccc2)c1-c1ccccc1,63%
5,CC(=O)Oc1ccc(/C=C/c2ccncc2)cc1,60%
6,OC(c1ccccc1)(c1ccccc1)c1ccc[cH-]1.OC(c1ccccc1)(c1ccccc1)c1ccc[cH-]1.[Fe+2],-2.3%
7,O=C1C=CC(=O)N1c1ccc(Cl)cc1Br,94.2% (active)
8,Cc1c(N)nc(C2CC(=O)N2CC(N)C(N)=O)nc1C(=O)NC(C(=O)NC(C)C(O)C(C)C(=O)NC(C(=O)NCCc1nc(-c2nc(C(=O)NCCNCC(C)O)cs2)cs1)C(C)O)C(OC1OC(CO)C(O)C(O)C1OC1OC(CO)C(O)C(OC(N)=O)C1O)c1cnc[nH]1 (stereo not drawn),93.3% (active)
9,CNC(=S)/N=c1/sc([N+](=O)[O-])c(C)n1C,67.7%
10,O=c1c2ccccc2ncn1Cc1ccccc1[N+](=O)[O-],-7%
11,Cc1nn(C(=O)c2ccncc2)c(C)c1N=Nc1ccccc1[N+](=O)[O-],84.8% (active)
12,CCC[CH2][Ge]([CH2]CCC)([CH2]CCC)[O]C(=O)C(OC(C)=O)c1ccccc1 (stereo not drawn),86% (active)
13,Nc1ccc2c(c1)[nH]c(=O)c1cc(Cl)c(Cl)cc12,78.2% (active)
14,CCCCCCCCCCCCSC1=C(N)C(=O)c2ccccc2C1=O,-9.05%
15,CCC(C)(C)c1ccc(OCCO)c([N+](=O)[O-])c1,74% (active)
16,C/C(=N/O)c1cccc(C(F)(F)F)c1,-6.55%
17,CCCCCCN(S(=O)(=O)c1ccc([N+](=O)[O-])cc1)S(=O)(=O)c1ccc([N+](=O)[O-])cc1,71.3% (active)
18,N#CC1=C(N)OC(c2ccccc2)=C(C#N)C1c1ccccc1[N+](=O)[O-] (stereo not drawn),22.7%
19,COC1CCCCC1C(=O)C(C#N)C1CCCCC1C1CCCCC1 (stereo not drawn),97% (active)
20,COCCOC1=C(Cl)C(=O)c2c(O)ccc(O)c2C1=O,92.4% (active)
21,NC(CSSCC(N)C(=O)Nc1ccc2ccccc2c1)C(=O)Nc1ccc2ccccc2c1 (stereo not drawn),91.7% (active)
22,CSc1c(S(C)=O)c2ccccc2n1C (stereo not drawn),-22.2%
23,CCCCCCCCCCCCCCCCNCCCCCCCC(=O)O,75.9% (active)

# Test: NCI Yeast Anticancer Drug Screen. Data for the cln2 rad14 strain (AID 165);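 note: 0% = growth equal to vehicle treated cultures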
# Conditions: S. cerevisiae cln2 rad14 strain, at 5.0 µM (retest, dose inferred, filed as 0.5), stronger effect = higher value
# In short: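 Growth inhibition, relative to vehicle-treated controls, is the read-out. The test organism is a yeast strain with defined genetic alterations, cln2 rad14.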
row,SMILES,growth inhibition
1,CCCCCCCCCCCCCCCC1=NCCN1C,15%
2,C=CCNC(=O)c1ccccc1C(=O)O,2%
3,O=C(Nc1ccc(Cl)cc1Cl)OC(Cn1cncn1)c1ccc(Cl)cc1Cl (stereo not drawn),66%
4,CC1=C(C)CC2C(=O)C(C(O)CC(C)C)=CC(=O)C2C1 (stereo not drawn),-13%
5,BrCc1ccccc1C[P+](c1ccccc1)(c1ccccc1)c1ccccc1,25%
6,Cc1cn(C(C#N)=C(C#N)C#N)c2ccccc12,-2%
7,O=C1OCCCOC(=O)c2cc(ccc2O)OCC#CC#CCOc2ccc(O)c1c2,4%
8,O=[N+]([O-])c1cc2ccc(O)cc2c2ccccc12,-1%
9,COc1cc2c(oc(=O)c3cc(C)cc(OC)c32)c2c(C3OC(C)C(O)C(C)(O)C3O)ccc(O)c12 (stereo not drawn),75% (active)
10,Oc1c(Cl)cc(Cl)c(Cc2c(Cl)cc(Cl)c(O)c2Cl)c1Cl,98% (active)
11,N#CI1OC(C(F)(F)F)(C(F)(F)F)c2ccccc21,53%
12,c1ccc2c(c1)[nH]c1c[n+]3c(c[n+]12)[nH]c1ccccc13,-7%
13,CC1Cc2cc(O)c(O)cc2-c2cc(O)c(O)cc2CC1C (stereo not drawn),7%
14,COc1ccc(C2c3cc4c(cc3OC(C)(O)C2C)OCO4)cc1 (stereo not drawn),8%
15,Cc1ccc(C2(O)CC(c3ccc([N+](=O)[O-])o3)=NN2C(=O)COc2ccc(Cl)cc2)cc1 (stereo not drawn),11%
16,CCO[Si](CC)(OCC)OCC,0%
17,C/C=C(/CCC1NCCC2c3ccccc3NC12)[Si](C)(C)C (stereo not drawn),-5%
18,O=C(CBr)N1c2ccccc2Sc2ccc3ccccc3c21,62%
19,CC(C)(C)CC(C)(C)N[P+](NC(C)(C)CC(C)(C)C)(NC(C)(C)CC(C)(C)C)NC(C)(C)CC(C)(C)C,84% (active)
20,COc1ccc(/C=C/c2ccnnc2)c(OC)c1OC,-4%

row,SMILES,growth inhibition
1,O=Cc1cc(-c2ccccc2)n(-c2ccccc2)c1-c1ccccc1,-6%
2,CC(=O)Oc1ccc(/C=C/c2ccncc2)cc1,-58%
3,OC(c1ccccc1)(c1ccccc1)c1ccc[cH-]1.OC(c1ccccc1)(c1ccccc1)c1ccc[cH-]1.[Fe+2],4%
4,O=C1C=CC(=O)N1c1ccc(Cl)cc1Br,68%
5,Cc1c(N)nc(C2CC(=O)N2CC(N)C(N)=O)nc1C(=O)NC(C(=O)NC(C)C(O)C(C)C(=O)NC(C(=O)NCCc1nc(-c2nc(C(=O)NCCNCC(C)O)cs2)cs1)C(C)O)C(OC1OC(CO)C(O)C(O)C1OC1OC(CO)C(O)C(OC(N)=O)C1O)c1cnc[nH]1 (stereo not drawn),61%
6,CNC(=S)/N=c1/sc([N+](=O)[O-])c(C)n1C,-33%
7,O=c1c2ccccc2ncn1Cc1ccccc1[N+](=O)[O-],-11%
8,Cc1nn(C(=O)c2ccncc2)c(C)c1N=Nc1ccccc1[N+](=O)[O-],21%
9,CCC[CH2][Ge]([CH2]CCC)([CH2]CCC)[O]C(=O)C(OC(C)=O)c1ccccc1 (stereo not drawn),55%
10,Nc1ccc2c(c1)[nH]c(=O)c1cc(Cl)c(Cl)cc12,63%
11,CCCCCCCCCCCCSC1=C(N)C(=O)c2ccccc2C1=O,-3%
12,CCC(C)(C)c1ccc(OCCO)c([N+](=O)[O-])c1,13%
13,C/C(=N/O)c1cccc(C(F)(F)F)c1,-63%
14,CCCCCCN(S(=O)(=O)c1ccc([N+](=O)[O-])cc1)S(=O)(=O)c1ccc([N+](=O)[O-])cc1,8%
15,N#CC1=C(N)OC(c2ccccc2)=C(C#N)C1c1ccccc1[N+](=O)[O-] (stereo not drawn),11%
16,COC1CCCCC1C(=O)C(C#N)C1CCCCC1C1CCCCC1 (stereo not drawn),-5%
17,COCCOC1=C(Cl)C(=O)c2c(O)ccc(O)c2C1=O,69%
18,NC(CSSCC(N)C(=O)Nc1ccc2ccccc2c1)C(=O)Nc1ccc2ccccc2c1 (stereo not drawn),21%
19,CSc1c(S(C)=O)c2ccccc2n1C (stereo not drawn),25%
20,CCCCCCCCCCCCCCCCNCCCCCCCC(=O)O,7%
